# Columns and labels:
# Experiment in all cases: DAPPL (digital affinity profiling via proximity ligation, sequencing); 10 mM Tris-HCl pH 7.5, 50 mM NaCl, 1 mM DTT, 4% glycerol, room temperature, 30 min; GST-TFs on glutathione beads, 16-mer random dsDNA library, 0.1% formaldehyde crosslink after washing; high values mean tight binding
# FLI1 = target: T1, FLI1 (Homo sapiens, UniProt Q01543 1-452); details: protein: recombinant; tags: N-terminal GST; dsDNA, one strand shown
# T1 sequence: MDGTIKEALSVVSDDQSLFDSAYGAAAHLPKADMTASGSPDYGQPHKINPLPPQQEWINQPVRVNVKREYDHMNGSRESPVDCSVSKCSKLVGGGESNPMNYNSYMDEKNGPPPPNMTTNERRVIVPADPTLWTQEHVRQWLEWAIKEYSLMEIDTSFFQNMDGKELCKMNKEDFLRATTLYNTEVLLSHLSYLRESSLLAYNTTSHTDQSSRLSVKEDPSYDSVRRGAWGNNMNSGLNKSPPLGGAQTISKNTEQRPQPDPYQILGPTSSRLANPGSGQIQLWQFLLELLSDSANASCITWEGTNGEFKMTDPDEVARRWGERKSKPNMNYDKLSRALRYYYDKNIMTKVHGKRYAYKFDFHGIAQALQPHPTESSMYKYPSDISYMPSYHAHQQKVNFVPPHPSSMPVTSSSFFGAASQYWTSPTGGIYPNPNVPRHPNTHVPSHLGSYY
# Outline: (§1)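 Binding signal is defined as a hexamer's read frequency for one factor over its frequency for the tag-only sample. To obtain reads, GST-fused human transcription factors were expressed in yeast, captured on glutathione beads, barcoded with DNA and pooled with that sample. Pools met 200 nmole of a 16-mer random double-stranded DNA library in Tris/NaCl/DTT/glycerol buffer for 30 min at room temperature before washing, 0.1% formaldehyde crosslinking, proximity ligation (BsaI/T4 ligase, 1 h, 37 °C), PCR and Illumina NextSeq500 sequencing.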
# ELK1 = target: T2, ELK1 (Homo sapiens, UniProt P19419 1-428); details: protein: recombinant; tags: N-terminal GST; dsDNA, one strand shown
# T2 sequence: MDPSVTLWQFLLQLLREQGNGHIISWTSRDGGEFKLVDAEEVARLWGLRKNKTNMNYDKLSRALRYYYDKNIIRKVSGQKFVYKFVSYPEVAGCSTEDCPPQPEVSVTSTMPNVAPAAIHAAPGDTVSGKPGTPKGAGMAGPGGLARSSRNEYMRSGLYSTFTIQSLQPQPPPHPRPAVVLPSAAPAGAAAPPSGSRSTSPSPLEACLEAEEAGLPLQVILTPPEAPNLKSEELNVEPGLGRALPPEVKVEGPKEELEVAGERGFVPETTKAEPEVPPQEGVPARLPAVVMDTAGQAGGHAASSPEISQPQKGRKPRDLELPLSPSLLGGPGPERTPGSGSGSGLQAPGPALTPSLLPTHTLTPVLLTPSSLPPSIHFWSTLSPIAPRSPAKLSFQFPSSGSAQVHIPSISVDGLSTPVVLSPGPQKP
# Outline: as §1
# GABPA = target: T3, GABPA (Homo sapiens, UniProt Q06546 1-454); details: protein: recombinant; tags: N-terminal GST; dsDNA, one strand shown
# T3 sequence: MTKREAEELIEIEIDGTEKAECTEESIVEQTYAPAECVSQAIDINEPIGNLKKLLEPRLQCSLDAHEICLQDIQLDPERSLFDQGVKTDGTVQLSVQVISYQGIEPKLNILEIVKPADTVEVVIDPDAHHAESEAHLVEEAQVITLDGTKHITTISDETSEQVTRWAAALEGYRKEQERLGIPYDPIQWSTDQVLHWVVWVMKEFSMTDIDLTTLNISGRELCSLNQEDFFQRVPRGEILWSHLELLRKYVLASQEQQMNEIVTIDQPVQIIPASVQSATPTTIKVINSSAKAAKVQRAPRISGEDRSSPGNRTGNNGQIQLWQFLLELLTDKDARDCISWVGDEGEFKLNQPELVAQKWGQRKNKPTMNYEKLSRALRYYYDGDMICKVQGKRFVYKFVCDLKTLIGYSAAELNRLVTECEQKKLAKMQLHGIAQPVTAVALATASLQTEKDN
# Outline: as §1
# ERG = target: T4, ERG (Homo sapiens, UniProt P11308 1-479); details: protein: recombinant; tags: N-terminal GST; dsDNA, one strand shown
# T4 sequence: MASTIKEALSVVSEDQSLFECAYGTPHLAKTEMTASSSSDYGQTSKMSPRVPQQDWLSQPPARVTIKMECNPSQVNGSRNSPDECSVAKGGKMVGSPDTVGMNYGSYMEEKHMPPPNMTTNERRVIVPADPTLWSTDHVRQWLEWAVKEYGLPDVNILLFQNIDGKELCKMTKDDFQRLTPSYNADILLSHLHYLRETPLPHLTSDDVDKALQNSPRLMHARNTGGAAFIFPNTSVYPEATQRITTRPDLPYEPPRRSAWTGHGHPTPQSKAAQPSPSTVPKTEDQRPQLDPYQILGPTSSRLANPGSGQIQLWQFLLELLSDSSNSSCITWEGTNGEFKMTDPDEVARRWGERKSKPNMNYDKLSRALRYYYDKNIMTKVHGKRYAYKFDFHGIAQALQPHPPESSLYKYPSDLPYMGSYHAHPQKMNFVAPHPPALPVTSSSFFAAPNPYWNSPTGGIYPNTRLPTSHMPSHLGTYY
# Outline: as §1
# ELF1 = ELF1 (Homo sapiens, UniProt P32519 1-619); details: protein: recombinant; tags: N-terminal GST; dsDNA, one strand shown
# Outline: as §1
# EHF = target: T5, EHF (Homo sapiens, UniProt Q9NZC4 1-300); details: protein: recombinant; tags: N-terminal GST; dsDNA, one strand shown
# T5 sequence: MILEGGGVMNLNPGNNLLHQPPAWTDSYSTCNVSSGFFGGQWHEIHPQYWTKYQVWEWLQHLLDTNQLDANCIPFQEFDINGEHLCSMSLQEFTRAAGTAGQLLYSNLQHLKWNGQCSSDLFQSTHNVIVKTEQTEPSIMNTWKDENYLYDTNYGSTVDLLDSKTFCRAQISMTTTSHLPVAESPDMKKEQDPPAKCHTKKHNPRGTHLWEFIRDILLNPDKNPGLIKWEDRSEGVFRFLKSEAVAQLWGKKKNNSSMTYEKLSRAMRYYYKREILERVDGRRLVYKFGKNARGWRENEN
# Outline: as §1
# SPI1 = SPI1 (Homo sapiens, UniProt P17947 1-270); details: protein: recombinant; tags: N-terminal GST; dsDNA, one strand shown
# Outline: as §1
# SPIB = SPIB (Homo sapiens, UniProt Q01892 1-262); details: protein: recombinant; tags: N-terminal GST; dsDNA, one strand shown
# Outline: as §1
# ELK3 = target: T6, ELK3 (Homo sapiens, UniProt P41970 1-407); details: protein: recombinant; tags: N-terminal GST; dsDNA, one strand shown
# T6 sequence: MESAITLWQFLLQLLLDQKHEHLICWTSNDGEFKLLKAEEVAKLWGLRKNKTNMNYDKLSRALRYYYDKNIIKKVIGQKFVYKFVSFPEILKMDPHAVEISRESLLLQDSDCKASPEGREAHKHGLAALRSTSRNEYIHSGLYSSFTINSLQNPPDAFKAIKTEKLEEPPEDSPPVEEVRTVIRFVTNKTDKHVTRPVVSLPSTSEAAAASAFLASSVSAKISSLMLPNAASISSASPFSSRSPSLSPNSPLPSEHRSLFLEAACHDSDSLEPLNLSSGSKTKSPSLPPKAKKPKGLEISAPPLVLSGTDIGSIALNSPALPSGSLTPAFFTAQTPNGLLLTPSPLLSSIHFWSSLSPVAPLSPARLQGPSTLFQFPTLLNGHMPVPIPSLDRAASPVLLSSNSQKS
# Outline: as §1
# FEV = target: T7, FEV (Homo sapiens, UniProt Q99581 1-238); details: protein: recombinant; tags: N-terminal GST; dsDNA, one strand shown
# T7 sequence: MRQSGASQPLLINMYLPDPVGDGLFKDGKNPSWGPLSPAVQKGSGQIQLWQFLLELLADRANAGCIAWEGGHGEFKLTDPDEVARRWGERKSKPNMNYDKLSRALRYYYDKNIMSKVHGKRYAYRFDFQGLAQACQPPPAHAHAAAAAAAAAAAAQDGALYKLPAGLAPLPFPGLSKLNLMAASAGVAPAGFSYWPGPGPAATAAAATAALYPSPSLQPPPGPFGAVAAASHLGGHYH
# Outline: as §1
# ETV5 = ETV5 (Homo sapiens, UniProt P41161 1-510); details: protein: recombinant; tags: N-terminal GST; dsDNA, one strand shown
# Outline: as §1
# HSF1 = HSF1 (Homo sapiens, UniProt Q00613 1-529); details: protein: recombinant; tags: N-terminal GST; chain copies: 3; dsDNA, one strand shown
# Outline: as §1
# SPIC = target: T8, SPIC (Homo sapiens, UniProt Q8N5J4 1-248); details: protein: recombinant; tags: N-terminal GST; dsDNA, one strand shown
# T8 sequence: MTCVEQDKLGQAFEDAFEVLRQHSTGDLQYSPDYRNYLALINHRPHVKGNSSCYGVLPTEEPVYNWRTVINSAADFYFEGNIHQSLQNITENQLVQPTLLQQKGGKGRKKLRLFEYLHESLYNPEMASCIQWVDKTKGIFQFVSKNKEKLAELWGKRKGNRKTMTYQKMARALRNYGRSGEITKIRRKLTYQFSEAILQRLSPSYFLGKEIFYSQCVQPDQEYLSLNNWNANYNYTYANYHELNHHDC
# Outline: as §1
# ELF4 = ELF4 (Homo sapiens, UniProt Q99607 1-663); details: protein: recombinant; tags: N-terminal GST; dsDNA, one strand shown
# Outline: as §1
# ELK4 = target: T9, ELK4 (Homo sapiens, UniProt P28324-2 1-405); details: protein: recombinant; tags: N-terminal GST; dsDNA, one strand shown
# T9 sequence: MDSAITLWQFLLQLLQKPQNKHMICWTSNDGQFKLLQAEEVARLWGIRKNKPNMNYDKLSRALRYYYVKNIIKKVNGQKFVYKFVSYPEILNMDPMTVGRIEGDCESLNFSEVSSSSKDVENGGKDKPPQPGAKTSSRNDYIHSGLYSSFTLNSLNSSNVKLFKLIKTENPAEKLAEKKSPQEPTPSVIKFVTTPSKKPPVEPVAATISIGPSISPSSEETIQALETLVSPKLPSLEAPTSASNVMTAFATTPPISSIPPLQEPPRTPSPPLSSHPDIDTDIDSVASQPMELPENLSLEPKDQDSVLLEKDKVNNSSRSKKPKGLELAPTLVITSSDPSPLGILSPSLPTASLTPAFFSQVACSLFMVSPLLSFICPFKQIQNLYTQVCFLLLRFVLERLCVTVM
# Outline: as §1
# ETV2 = target: T10, ETV2 (Homo sapiens, UniProt O00321 1-342); details: protein: recombinant; tags: N-terminal GST; dsDNA, one strand shown
# T10 sequence: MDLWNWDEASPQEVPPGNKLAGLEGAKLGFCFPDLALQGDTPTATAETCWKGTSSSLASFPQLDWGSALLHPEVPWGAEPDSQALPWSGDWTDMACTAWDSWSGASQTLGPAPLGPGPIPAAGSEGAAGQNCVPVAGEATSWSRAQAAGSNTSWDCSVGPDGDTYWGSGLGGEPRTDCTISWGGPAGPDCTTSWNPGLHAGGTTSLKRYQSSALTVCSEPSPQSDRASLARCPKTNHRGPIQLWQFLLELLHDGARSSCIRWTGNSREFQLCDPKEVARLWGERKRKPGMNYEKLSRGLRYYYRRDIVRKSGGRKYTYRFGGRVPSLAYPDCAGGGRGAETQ
# Outline: as §1
# ELF3 = target: T11, ELF3 (Homo sapiens, UniProt P78545 1-371); details: protein: recombinant; tags: N-terminal GST; dsDNA, one strand shown
# T11 sequence: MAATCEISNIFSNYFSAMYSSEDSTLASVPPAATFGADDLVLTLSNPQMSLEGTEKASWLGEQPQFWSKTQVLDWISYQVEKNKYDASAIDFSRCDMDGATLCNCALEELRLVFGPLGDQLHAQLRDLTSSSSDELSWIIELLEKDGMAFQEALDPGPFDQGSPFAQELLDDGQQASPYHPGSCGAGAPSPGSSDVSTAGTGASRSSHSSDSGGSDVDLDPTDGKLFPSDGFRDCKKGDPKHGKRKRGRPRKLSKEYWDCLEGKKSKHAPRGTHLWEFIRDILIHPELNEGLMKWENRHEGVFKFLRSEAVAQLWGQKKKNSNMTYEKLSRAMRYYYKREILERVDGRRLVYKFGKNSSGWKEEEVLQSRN
# Outline: as §1
# CRX = CRX (Homo sapiens, UniProt O43186 1-299); details: protein: recombinant; tags: N-terminal GST; dsDNA, one strand shown
# Outline: as §1
# ETV1 = ETV1 (Homo sapiens, UniProt P50549 1-477); details: protein: recombinant; tags: N-terminal GST; dsDNA, one strand shown
# Outline: as §1
# ELF4, sequence (Q99607 whole entry): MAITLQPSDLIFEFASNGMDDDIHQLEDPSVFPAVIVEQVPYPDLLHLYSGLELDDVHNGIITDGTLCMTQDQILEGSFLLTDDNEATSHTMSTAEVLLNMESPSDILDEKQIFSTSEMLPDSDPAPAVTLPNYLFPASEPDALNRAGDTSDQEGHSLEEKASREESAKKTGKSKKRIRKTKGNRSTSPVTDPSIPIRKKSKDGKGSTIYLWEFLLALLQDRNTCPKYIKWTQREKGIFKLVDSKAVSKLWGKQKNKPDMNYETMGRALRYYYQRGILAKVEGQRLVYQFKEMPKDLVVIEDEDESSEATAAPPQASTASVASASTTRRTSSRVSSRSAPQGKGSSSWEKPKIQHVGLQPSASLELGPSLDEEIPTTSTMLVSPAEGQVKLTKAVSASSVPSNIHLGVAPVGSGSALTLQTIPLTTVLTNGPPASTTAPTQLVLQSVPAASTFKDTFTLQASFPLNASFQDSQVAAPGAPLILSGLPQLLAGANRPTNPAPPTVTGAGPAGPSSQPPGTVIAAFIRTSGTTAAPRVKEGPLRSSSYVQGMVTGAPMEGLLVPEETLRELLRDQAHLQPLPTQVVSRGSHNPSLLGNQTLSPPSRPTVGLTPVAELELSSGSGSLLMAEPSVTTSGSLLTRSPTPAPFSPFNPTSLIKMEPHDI
# ETV5, sequence (P41161 whole entry): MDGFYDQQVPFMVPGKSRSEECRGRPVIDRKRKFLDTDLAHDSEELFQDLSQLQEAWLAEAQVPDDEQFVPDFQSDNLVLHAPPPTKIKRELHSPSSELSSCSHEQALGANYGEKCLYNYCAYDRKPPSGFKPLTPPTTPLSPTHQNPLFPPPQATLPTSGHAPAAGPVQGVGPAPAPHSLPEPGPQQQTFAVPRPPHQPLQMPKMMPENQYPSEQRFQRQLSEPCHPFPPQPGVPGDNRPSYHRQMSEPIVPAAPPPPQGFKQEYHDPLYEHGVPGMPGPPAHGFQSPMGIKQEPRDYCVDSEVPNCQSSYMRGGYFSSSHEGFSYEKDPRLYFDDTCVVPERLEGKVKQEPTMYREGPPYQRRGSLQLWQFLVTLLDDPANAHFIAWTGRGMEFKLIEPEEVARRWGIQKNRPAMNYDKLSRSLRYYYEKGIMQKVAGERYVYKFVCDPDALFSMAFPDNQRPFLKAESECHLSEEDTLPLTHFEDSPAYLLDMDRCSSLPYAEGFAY
# ETV1, sequence (P50549 whole entry): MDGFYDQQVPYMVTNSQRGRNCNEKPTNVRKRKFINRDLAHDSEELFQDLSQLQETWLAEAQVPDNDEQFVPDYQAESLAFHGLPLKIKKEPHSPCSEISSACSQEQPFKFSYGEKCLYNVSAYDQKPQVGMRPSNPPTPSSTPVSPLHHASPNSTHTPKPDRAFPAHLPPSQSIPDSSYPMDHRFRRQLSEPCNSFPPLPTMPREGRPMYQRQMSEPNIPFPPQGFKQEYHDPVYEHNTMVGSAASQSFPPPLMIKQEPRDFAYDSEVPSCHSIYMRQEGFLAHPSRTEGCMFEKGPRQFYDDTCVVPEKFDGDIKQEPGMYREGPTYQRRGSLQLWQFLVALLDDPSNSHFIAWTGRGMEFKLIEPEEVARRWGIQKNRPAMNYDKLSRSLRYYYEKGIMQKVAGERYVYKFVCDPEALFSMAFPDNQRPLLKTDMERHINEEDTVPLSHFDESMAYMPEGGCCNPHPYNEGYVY
# CRX, sequence (O43186 whole entry): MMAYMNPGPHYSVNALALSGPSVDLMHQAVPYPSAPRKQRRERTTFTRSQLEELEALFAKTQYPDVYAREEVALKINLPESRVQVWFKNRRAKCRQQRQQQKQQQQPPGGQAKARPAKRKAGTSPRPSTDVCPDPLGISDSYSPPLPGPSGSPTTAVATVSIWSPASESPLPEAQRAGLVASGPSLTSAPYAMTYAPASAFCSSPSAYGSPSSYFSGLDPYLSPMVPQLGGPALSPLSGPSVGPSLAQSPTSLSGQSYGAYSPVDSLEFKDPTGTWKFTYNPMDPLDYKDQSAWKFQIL
# HSF1, sequence (Q00613 whole entry): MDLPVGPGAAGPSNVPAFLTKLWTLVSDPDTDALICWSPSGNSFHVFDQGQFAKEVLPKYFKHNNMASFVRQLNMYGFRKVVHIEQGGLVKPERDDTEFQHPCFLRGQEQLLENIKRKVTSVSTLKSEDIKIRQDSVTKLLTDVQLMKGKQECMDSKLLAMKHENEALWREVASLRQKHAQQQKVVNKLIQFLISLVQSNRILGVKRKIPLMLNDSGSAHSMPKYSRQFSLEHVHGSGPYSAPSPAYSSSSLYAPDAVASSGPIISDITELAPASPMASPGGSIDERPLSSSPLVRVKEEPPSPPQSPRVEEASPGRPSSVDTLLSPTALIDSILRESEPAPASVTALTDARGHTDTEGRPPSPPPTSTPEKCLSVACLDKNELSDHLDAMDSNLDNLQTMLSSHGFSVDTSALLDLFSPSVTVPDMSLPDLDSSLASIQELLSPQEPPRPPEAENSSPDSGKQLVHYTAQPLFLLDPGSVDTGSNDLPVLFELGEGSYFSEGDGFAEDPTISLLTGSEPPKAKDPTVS
# SPIB, sequence (Q01892 whole entry): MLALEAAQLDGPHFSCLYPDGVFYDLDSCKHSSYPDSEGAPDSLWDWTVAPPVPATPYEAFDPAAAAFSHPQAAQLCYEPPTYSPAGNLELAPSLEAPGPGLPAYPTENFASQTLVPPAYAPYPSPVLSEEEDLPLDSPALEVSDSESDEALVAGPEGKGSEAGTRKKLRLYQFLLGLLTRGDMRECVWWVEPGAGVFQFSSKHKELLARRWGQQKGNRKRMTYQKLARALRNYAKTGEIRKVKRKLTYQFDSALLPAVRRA
# ELF1, sequence (P32519 whole entry): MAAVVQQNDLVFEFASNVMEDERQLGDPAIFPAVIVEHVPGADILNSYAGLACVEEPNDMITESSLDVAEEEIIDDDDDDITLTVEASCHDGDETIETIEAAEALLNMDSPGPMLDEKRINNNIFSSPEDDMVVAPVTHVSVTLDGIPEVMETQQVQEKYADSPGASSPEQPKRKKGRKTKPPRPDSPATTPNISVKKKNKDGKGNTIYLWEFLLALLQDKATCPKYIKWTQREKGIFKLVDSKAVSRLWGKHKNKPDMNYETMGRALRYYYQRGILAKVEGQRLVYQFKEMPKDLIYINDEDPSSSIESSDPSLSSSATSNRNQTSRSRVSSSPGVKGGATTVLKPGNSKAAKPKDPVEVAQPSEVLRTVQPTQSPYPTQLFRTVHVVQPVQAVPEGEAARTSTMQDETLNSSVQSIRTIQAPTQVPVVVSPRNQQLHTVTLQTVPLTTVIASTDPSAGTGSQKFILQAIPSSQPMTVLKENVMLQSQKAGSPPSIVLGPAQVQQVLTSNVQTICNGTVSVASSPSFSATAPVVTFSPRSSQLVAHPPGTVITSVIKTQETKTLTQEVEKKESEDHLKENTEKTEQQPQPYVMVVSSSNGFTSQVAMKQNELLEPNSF
sequence,measurement,setting,value
CTCTGT,binding signal,FLI1,"1.5 fold enrichment (6-mer frequency, TF over GST control)"
same,binding signal,ELK1,"1.39 fold enrichment (6-mer frequency, TF over GST control)"
same,binding signal,GABPA,"1.33 fold enrichment (6-mer frequency, TF over GST control)"
same,binding signal,ERG,"1.29 fold enrichment (6-mer frequency, TF over GST control)"
same,binding signal,ELF1,"1.5 fold enrichment (6-mer frequency, TF over GST control)"
same,binding signal,EHF,"1.44 fold enrichment (6-mer frequency, TF over GST control)"
same,binding signal,SPI1,"1.34 fold enrichment (6-mer frequency, TF over GST control)"
same,binding signal,SPIB,"1.36 fold enrichment (6-mer frequency, TF over GST control)"
same,binding signal,ELK3,"1.19 fold enrichment (6-mer frequency, TF over GST control)"
same,binding signal,FEV,"1.39 fold enrichment (6-mer frequency, TF over GST control)"
same,binding signal,ETV5,"1.42 fold enrichment (6-mer frequency, TF over GST control)"
same,binding signal,HSF1,"1.15 fold enrichment (6-mer frequency, TF over GST control)"
same,binding signal,SPIC,"1.5 fold enrichment (6-mer frequency, TF over GST control)"
same,binding signal,ELF4,"1.33 fold enrichment (6-mer frequency, TF over GST control)"
same,binding signal,ELK4,"1.5 fold enrichment (6-mer frequency, TF over GST control)"
same,binding signal,ETV2,"1.39 fold enrichment (6-mer frequency, TF over GST control)"
same,binding signal,ELF3,"1.4 fold enrichment (6-mer frequency, TF over GST control)"
same,binding signal,CRX,"1.18 fold enrichment (6-mer frequency, TF over GST control)"
same,binding signal,ETV1,"1.43 fold enrichment (6-mer frequency, TF over GST control)"
